This note sets out measurements from PubChem BioAssay (EPA / NIEHS).

Values joined by “and” are separate entries in the source; they are usually repeats but may differ in a detail not shown here. Identical values can stand only once. Active and inactive are the calls of the source. How the source made its calls: active means hit-call score of the fitted dose curve at least 0.9, where 1 is the maximum; inactive means score below 0.9.

Read-out in assay [1]: C-C motif chemokine 2 (Homo sapiens) (UniProt P13500)
Description: BSK_KF3CT_MCP1: BioMAP Diversity Plus: KF3CT Assay for Monocyte Chemoattractant Protein 1 (MCP1/CCL2) Biomarker Activity (AID 2283073). As to conditions: primary human keratinocytes with fibroblasts; actives raise or lower the signal. In outline: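 KF3CT skin co-culture (keratinocytes/foreskin fibroblasts), 24 h post-dose; MCP-1 by ELISA; gain/loss of signal fit bidirectionally vs DMSO baseline.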

Read-out in assay [2]: urokinase plasminogen activator (uPA), PLAU (gene 5328)
Description: BSK_KF3CT_uPA: BioMAP Diversity Plus: KF3CT Assay for urokinase plasminogen activator (uPA) Biomarker Activity (AID 2283075). As to conditions: primary human keratinocytes with fibroblasts; actives raise or lower the signal. In short, it runs like this: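 Human keratinocyte plus foreskin fibroblast primary co-culture exposed to chemical for 24 h. uPA levels were quantified by ELISA, and activity was fitted bidirectionally against a DMSO negative-control baseline.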

Read-out in assay [3]: CD40, CD40 (gene 958)
The assay is described as follows: BSK_LPS_CD40: BioMAP Diversity Plus: LPS Assay for CD40 Biomarker Activity (AID 2283076). As to conditions: primary human HUVEC with PBMC; actives raise or lower the signal. In short, it runs like this:
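ELISA readout of CD40 in HUVEC/PBMC co-culture (BSK_LPS system), 24 h post-dosing; bidirectional curve fit, DMSO baseline; parallel SRB total-protein staining for cytotoxicity.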

Read-out in assay [4]: E-selectin (Homo sapiens) (UniProt P16581)
Description: BSK_LPS_Eselectin: BioMAP Diversity Plus: LPS Assay for Eselectin Biomarker Activity (AID 2283077). As to conditions: primary human HUVEC with PBMC; actives raise or lower the signal. In outline:
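ELISA readout of E-selectin, 24 h post-dose, HUVEC + PBMC co-culture (LPS system). Gain or loss of signal vs DMSO baseline, bidirectional fit.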

Read-out in assay [5]: Interleukin-8 (IL8), CXCL8 (gene 3576)
The assay is described as follows: BSK_LPS_IL8: BioMAP Diversity Plus: LPS Assay for Interleukin-8 (IL8) Biomarker Activity (AID 2283078). As to conditions: primary human HUVEC with PBMC; actives raise or lower the signal. In short, it runs like this: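 HUVEC + PBMC co-culture, LPS-activated; test chemicals dosed, IL-8 read by ELISA at 24 h. Bidirectional curve fit vs DMSO baseline (gain or loss of signal).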

The nature of assay [6]: BSK_LPS_SRB: Viability Assessment in the BioMAP Diversity Plus: LPS Assay (AID 2283079).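 Further: total protein by sulforhodamine B absorbance as a cytotoxicity measure; measured one day after compound addition; fitted in both directions against DMSO so loss or gain of signal counts.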 As to conditions: primary human HUVEC with PBMC. In outline: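 HUVEC + PBMC co-culture, LPS-stimulated; compound 24 h. 10% TCA fix, 0.1% SRB stain, A560. Bidirectional fit vs DMSO.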
Read-out in assay [7]: Interleukin-1 alpha (IL1a), IL1A (gene 3552)
Description: BSK_LPS_IL1a: BioMAP Diversity Plus: LPS Assay for Interleukin-1 alpha (IL1a) Biomarker Activity (AID 2283080). As to conditions: primary human HUVEC with PBMC; actives raise or lower the signal. In outline:
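HUVEC/PBMC co-culture, LPS system; 24 h after dosing; IL-1a by ELISA; gain or loss of signal fitted bidirectionally vs DMSO baseline.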

Read-out in assay [8]: Monocyte Chemoattractant Protein-1 (MCP1), CCL2 (gene 6347)
The assay is described as follows: BSK_LPS_MCP1: BioMAP Diversity Plus: LPS Assay for Monocyte Chemoattractant Protein-1 (MCP1) Biomarker Activity (AID 2283081).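 On AC50: secreted MCP-1 protein quantified by ELISA in culture supernatant.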 As to conditions: primary human HUVEC with PBMC; actives raise or lower the signal. In short, it runs like this: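 ELISA read-out of MCP-1 after 24 h chemical dosing of a human umbilical vein endothelial cell/peripheral blood mononuclear cell co-culture stimulated with LPS. Gain or loss of signal fitted relative to DMSO controls.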

Assay [9] is described as follows: BSK_LPS_PGE2: BioMAP Diversity Plus: LPS Assay for Prostaglandin E2 (PGE2) Biomarker Activity (AID 2283082). As to conditions: primary human HUVEC with PBMC; actives raise or lower the signal. In short, it runs like this: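 HUVEC plus human PBMC co-culture stimulated with LPS; secreted PGE2 quantified by ELISA 24 h after chemical dosing. Activity fitted bidirectionally against DMSO baseline; parallel SRB staining (0.1% SRB after 10% TCA fixation, 560 nm) flags overt cytotoxicity.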

Read-out in assay [10]: Macrophage colony-stimulating factor (MCSF), CSF1 (gene 1435)
The assay is described as follows: BSK_LPS_MCSF: BioMAP Diversity Plus: LPS Assay for Macrophage colony-stimulating factor (MCSF) Biomarker Activity (AID 2283083). As to conditions: primary human HUVEC with PBMC; actives raise or lower the signal. In outline: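 HUVEC + PBMC co-culture (human primary), 24 h post-dose; M-CSF by ELISA; gain/loss of signal fitted bidirectionally vs DMSO baseline.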

Read-out in assay [11]: Tissue Factor, F3 (gene 2152)
The assay is described as follows: BSK_LPS_TissueFactor: BioMAP Diversity Plus: LPS Assay for Tissue Factor Biomarker Activity (AID 2283084). As to conditions: primary human HUVEC with PBMC; actives raise or lower the signal. In short, it runs like this: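 HUVEC/PBMC co-culture, LPS-activated; CD142 ELISA read 24 h post-dose; bidirectional curve fit vs DMSO negative control.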

Read-out in assay [12]: Tumor necrosis factor (Homo sapiens) (UniProt P01375)
The assay is described as follows: BSK_LPS_TNFa: BioMAP Diversity Plus: LPS Assay for Tumour Necrosis Factor alpha (TNFa) Biomarker Activity (AID 2283085). As to conditions: primary human HUVEC with PBMC; actives raise or lower the signal. In outline:
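Human umbilical vein endothelial cells co-cultured with PBMC and stimulated with LPS. TNFa was measured by ELISA 24 h after chemical dosing, fitted bidirectionally relative to DMSO.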

Read-out in assay [13]: Vascular cell adhesion molecule 1 (VCAM1), VCAM1 (gene 7412)
The assay is described as follows: BSK_LPS_VCAM1: BioMAP Diversity Plus: LPS Assay for Vascular cell adhesion molecule 1 (VCAM1) Biomarker Activity (AID 2283086). As to conditions: primary human HUVEC with PBMC; actives raise or lower the signal. In outline:
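Human umbilical vein endothelial cells co-cultured with PBMC and stimulated with LPS; VCAM-1 measured by ELISA 24 h after dosing. Bidirectional curve fitting against DMSO baseline; cytotoxicity tracked in parallel by SRB total-protein staining.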

Read-out in assay [14]: CD38, CD38 (gene 952)
The assay is described as follows: BSK_SAg_CD38: BioMAP Diversity Plus: SAg Assay for CD38 Biomarker Activity (AID 2283087). As to conditions: primary human HUVEC with PBMC; actives raise or lower the signal. In short, it runs like this:
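Human HUVEC plus PBMC co-culture stimulated with superantigen; CD38 measured by ELISA 24 h after chemical dosing. Fluorescence read-out, bidirectional fit against DMSO; cytotoxicity tracked in parallel by SRB and Alamar Blue.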

Read-out in assay [15]: CD40, CD40 (gene 958)
The assay is described as follows: BSK_SAg_CD40: BioMAP Diversity Plus: SAg Assay for CD40 Biomarker Activity (AID 2283088). As to conditions: primary human HUVEC with PBMC; actives raise or lower the signal. In outline: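 HUVEC/PBMC co-culture, 24 h post-dose; CD40 by ELISA, fluorescence intensity; bidirectional fit vs DMSO negative control.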

Read-out in assay [16]: CD69, CD69 (gene 969)
Description: BSK_SAg_CD69: BioMAP Diversity Plus: SAg Assay for CD69 Biomarker Activity (AID 2283089).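 On AC50: cell surface CD69 protein quantified by ELISA with fluorescence detection.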 As to conditions: primary human HUVEC with PBMC; actives raise or lower the signal. In short, it runs like this:
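Values derive from bidirectional fitting relative to DMSO vehicle. Cells: umbilical vein endothelium plus peripheral blood mononuclear cells, treated 24 h before fluorescent ELISA for CD69.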

Read-out in assay [17]: Monocyte Chemoattractant Protein-1 (MCP1), CCL2 (gene 6347)
Description: BSK_SAg_MCP1: BioMAP Diversity Plus: SAg Assay for Monocyte Chemoattractant Protein-1 (MCP1) Biomarker Activity (AID 2283090). As to conditions: primary human HUVEC with PBMC; actives raise or lower the signal. In short, it runs like this:
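MCP-1 levels in the endothelial–PBMC SAg co-culture were quantified by ELISA at 24 h post-dosing; both increases and decreases versus DMSO scored. Cytotoxicity monitored by SRB total protein in parallel cultures.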

Read-out in assay [18]: E-selectin (Homo sapiens) (UniProt P16581)
Description: BSK_SAg_Eselectin: BioMAP Diversity Plus: SAg Assay for Eselectin Biomarker Activity (AID 2283091). As to conditions: primary human HUVEC with PBMC; actives raise or lower the signal. In outline: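 E-selectin ELISA readout at 24 h post-dosing in human umbilical vein endothelial cell/PBMC co-culture; gain or loss of signal fitted relative to DMSO baseline.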

Read-out in assay [19]: Monokine induced gamma interferon (MIG), CXCL9 (gene 4283)
The assay is described as follows: BSK_SAg_MIG: BioMAP Diversity Plus: SAg Assay for Monokine induced gamma interferon (MIG) Biomarker Activity (AID 2283092). As to conditions: primary human HUVEC with PBMC; actives raise or lower the signal. In short, it runs like this: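 Values reflect bidirectional fitting of ELISA-measured MIG against DMSO vehicle, taken 24 h after dosing of a co-culture of human umbilical vein endothelial cells and peripheral blood mononuclear cells.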

Read-out in assay [20]: Matrix Metallopeptidase 9 (MMP9), MMP9 (gene 4318)
Description: BSK_KF3CT_MMP9: BioMAP Diversity Plus: KF3CT Assay for Matrix Metallopeptidase 9 (MMP9) Biomarker Activity (AID 2283074).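 On AC50: MMP9 protein level quantified by ELISA in the co-culture.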 As to conditions: primary human keratinocytes with fibroblasts; actives raise or lower the signal. In short, it runs like this: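 Keratinocyte plus foreskin fibroblast human primary skin co-culture was dosed with chemical and MMP-9 was quantified by ELISA 24 h later. Bidirectional curve fitting used DMSO as negative control and activity baseline.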

Sequence of Tumor necrosis factor (Homo sapiens) (P01375 whole entry, looked up): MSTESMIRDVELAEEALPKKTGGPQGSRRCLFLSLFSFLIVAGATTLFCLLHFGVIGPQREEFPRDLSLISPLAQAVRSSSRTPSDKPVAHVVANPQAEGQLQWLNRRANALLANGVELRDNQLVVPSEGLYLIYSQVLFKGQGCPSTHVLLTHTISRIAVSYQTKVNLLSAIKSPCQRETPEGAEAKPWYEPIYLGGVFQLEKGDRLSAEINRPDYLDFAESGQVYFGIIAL
Sequence of E-selectin (Homo sapiens) (P16581 whole entry, looked up): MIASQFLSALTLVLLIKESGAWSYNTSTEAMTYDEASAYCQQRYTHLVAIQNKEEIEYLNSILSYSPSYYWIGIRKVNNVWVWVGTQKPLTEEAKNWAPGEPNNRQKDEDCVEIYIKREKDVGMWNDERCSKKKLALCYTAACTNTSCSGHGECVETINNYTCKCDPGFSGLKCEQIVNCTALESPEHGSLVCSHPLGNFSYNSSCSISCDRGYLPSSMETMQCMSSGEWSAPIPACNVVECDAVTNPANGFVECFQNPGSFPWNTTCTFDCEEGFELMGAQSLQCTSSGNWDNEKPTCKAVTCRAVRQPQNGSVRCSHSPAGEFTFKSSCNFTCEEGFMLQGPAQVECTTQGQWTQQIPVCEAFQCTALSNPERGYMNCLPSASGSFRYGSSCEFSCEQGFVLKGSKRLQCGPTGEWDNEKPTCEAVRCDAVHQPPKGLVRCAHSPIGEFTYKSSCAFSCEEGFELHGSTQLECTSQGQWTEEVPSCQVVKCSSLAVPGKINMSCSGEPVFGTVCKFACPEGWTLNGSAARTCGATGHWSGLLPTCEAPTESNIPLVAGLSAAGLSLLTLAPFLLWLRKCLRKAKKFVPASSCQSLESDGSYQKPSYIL

As for `O=C(O)c1cn(-c2ccc(F)cc2)c2cc(N3CCNCC3)c(F)cc2c1=O`, the outcome in [1], in assay [2], in assay [3], in [4], in [5] and in assay [6] was inactive. The outcome in assay [7], in assay [8], in assay [9], in [10], in [11] and in [12] was inactive. Moreover, the outcome in assay [13], in assay [14], in [15], in assay [16], in [17] and in assay [18] was inactive. For the same molecule, the result in [19] was inactive.

The term AC50 denotes the concentration giving half of the maximal activity seen. Regarding `Cc1ccc(O)c(C(C)(C)C)c1`, the concentration at half-maximal activity (AC50) in assay [1] is 36.6 µM (active); in assay [20] it was 30.9 µM (active); in assay [2], 36.6 µM (active); in assay [3], 30.4 µM (active); in [4] it was 30.4 µM (active); in [5] it was 29.6 µM (active). Also, the AC50 in assay [6] was 31 µM (active); in assay [7], 36.2 µM (active); in assay [8], 33 µM (active); in assay [10] it was 36.9 µM (active); in [11] it was 30.4 µM (active); in assay [12], 34.8 µM (active). For the same molecule, the AC50 in assay [13] was 36.8 µM (active); in assay [14] it was 37 µM (active); in [15], 35.5 µM (active); in assay [16] it was 30.9 µM (active); in assay [17], 36.6 µM (active); in assay [18] it was 37.5 µM (active). For the same molecule, the AC50 in [19] is 38.1 µM (active). Besides, the result in assay [9] was inactive.

With `Nc1cc([N+](=O)[O-])ccc1O`, the result in [1], in assay [20], in assay [2], in assay [3], in assay [4] and in assay [5] was inactive. Moreover, the result in assay [6], in assay [7], in [8], in assay [10], in assay [11] and in [12] was inactive. Further, the result in assay [13], in assay [14], in assay [15], in assay [16], in assay [17] and in assay [18] was inactive. Further, the outcome in assay [19] was inactive. Moreover, the concentration at half-maximal activity (AC50) in assay [9] is 3.97 µM (active) and 6.28 µM (active).
